Bioassay records deposited in PubChem by The Scripps Research Institute Molecular Screening Center.
MITF inh: MITF inhibitors, primary screen, biochemical, AlphaScreen, human | Microphthalmia-associated transcription factor (Homo sapiens), O75030 | AlphaScreen MITF homodimerization, bead proximity signal | AID 1259374, 2018 | 650,000 tested, 0.91% active | inhibition, % at 2.6 µM; in the data active = inhibition above about 50%
FBW7 activator: FBW7 E3 ligase activators, primary screen, biochemical, AlphaScreen, human; normalized activity (activation), % at 26.1 µM; AlphaScreen FBW7–phospho-cyclin E peptide binding, activator screen; F-box/WD repeat-containing protein 7 (Homo sapiens), Q969H0; 650,000 tested, 0.13% active; in the data active = normalized activity above about 1.9%;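 note: purified mutant Fbw7 with reduced substrate affinity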
GPR151 ag: activators of human GPR151, primary screen, cell-based, PathHunter beta-arrestin, luminescence | G-protein coupled receptor 151 (Homo sapiens), Q8TDV0 | PathHunter beta-arrestin GPR151 cells | activation, % at 11.2 µM | 650,000 tested, 1% active | AID 1508602, 2020; in the data active = activation above about 4.9%
Target sequence (Q8TDV0 whole entry, looked up): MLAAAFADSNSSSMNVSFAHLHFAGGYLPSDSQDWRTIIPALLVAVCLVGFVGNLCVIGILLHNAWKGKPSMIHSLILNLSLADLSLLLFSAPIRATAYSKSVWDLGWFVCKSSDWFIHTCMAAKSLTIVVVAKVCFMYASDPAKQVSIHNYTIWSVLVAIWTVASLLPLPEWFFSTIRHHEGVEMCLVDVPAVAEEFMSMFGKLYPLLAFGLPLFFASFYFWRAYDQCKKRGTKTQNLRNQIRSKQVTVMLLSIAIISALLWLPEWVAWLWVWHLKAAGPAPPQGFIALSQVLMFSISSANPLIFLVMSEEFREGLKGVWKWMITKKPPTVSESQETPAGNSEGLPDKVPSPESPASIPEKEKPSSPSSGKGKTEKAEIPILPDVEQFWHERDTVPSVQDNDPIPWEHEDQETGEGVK
TEAD-YAP inh: TEAD-YAP interaction inhibition, primary screen, TEAD-YAP interaction inhibitor project, luminescence, HEK-TIYL cells; TEAD-Gal4/YAP UAS-luciferase luminescence; inhibition, % at 9.12 µM; 640,000 tested, 1.4% active; AID 1259422, 2018; in the data active = inhibition above about 32%
Numbers stand for hits; – = inactive; · = not tested or not shown. A selection: hits, their analogues and other compounds. The true share with any hit is near 3.5%.

SMILES	MITF inh	FBW7 activator	GPR151 ag	TEAD-YAP inh
CCCNC(=O)CCC(=O)Nc1ncc(-c2ccc(C)cc2)n1C	–	–	–	93.2
O=C(/C=C/c1ccc(O)c(O)c1)O[C@H](Cc1ccc(O)c(O)c1)C(=O)O	90	·	–	·
COCCn1c(Cc2ccccc2)nnc1SCC(=O)NC(C)(C)C	–	–	–	59
Oc1c(C(Nc2ccccn2)c2ccccc2F)ccc2cccnc12 (centres undefined)	–	–	–	84
O=C(Nc1nnc(-c2ccccc2)o1)c1ccc([N+](=O)[O-])s1	–	–	–	–
COc1ccc(Br)cc1/C=C1\C(=O)ON=C1C	65	–	–	–
CCOc1ccc(-n2nc(C(=O)Nc3ccc(Br)cc3C)c3ccccc3c2=O)cc1	–	–	–	–
O=C1Nc2ccccc2/C1=N\N=C1/SCC(=O)N1c1ccc(O)cc1	–	–	–	50.0
CC(=O)Nc1ccc(NC(=O)c2cc(C)nc3ccc(C)cc23)cc1	–	–	–	34.9
CCOC(=O)C1=CN(Cc2ccc(F)cc2)C=C(C(=O)OCC)C1c1ccc(SC)cc1	–	1.9	–	–
CC(NC(=O)C1CC(Cc2cccc(F)c2)=NO1)c1ccccc1Cl (centres undefined)	–	–	–	–
Cc1nc2ccccc2n1CC(O)COc1ccc2ccccc2c1Br (centres undefined)	–	–	–	45
CC(C)CCCC(C)C1CCC2C3CC=C4CC(OC(=O)c5cccc(Cl)c5)CCC4(C)C3CCC12C (centres undefined)	–	–	–	–
COc1cc(-c2cnc3c(n2)[nH]c(=O)n3-c2ccccc2)cc(OC)c1OC	–	–	–	–
CCN(CC)C(=O)N1c2ccccc2CCc2ccccc21	–	–	–	41.9
COc1ccc(-c2nc(CNS(=O)(=O)c3ccc(OC)c(OC)c3)cs2)cc1	–	–	–	–
O=C(NCCCn1ccnc1)c1ccc([N+](=O)[O-])cc1	–	–	–	–
COc1cccc(C2(CC(=O)N3CCOCC3)CC(=O)N(CCN(C)C)C2=O)c1 (centres undefined)	–	2.0	–	–
CC[n+]1c(/C=C2\Sc3cc(NC(C)=O)ccc3N2C)ccc2ccccc21	–	–	–	–
COC(=O)C1=C(C)NC2=C(C(=O)CC(c3cccs3)C2)C1c1ccsc1 (centres undefined)	–	–	–	33
CCOc1ccc(-c2cc(C(=O)N/N=C(\C)c3ccc(OC)cc3)[nH]n2)cc1	–	–	–	44
COc1ccc2c(c1)CC(c1nc3ccc(-c4cn[nH]c4C)cc3c(=O)[nH]1)CO2 (centres undefined)	–	–	–	32.5
CN1C(=O)[C@H]2CN(C(=O)c3ccc(F)cc3)CCN2C(=O)[C@@H]1CO	–	–	–	–
COc1ccc(N(/C=C2\Sc3ccccc3C2=O)C(=O)c2ccccc2)cc1	–	–	–	54
CCC(C)C1(c2ccccc2)SC(NC(C)=O)=NN1C(C)=O (centres undefined)	–	–	–	38.1
SMILES	MITF inh	FBW7 activator	GPR151 ag	TEAD-YAP inh
COc1ccccc1N(C(=O)c1ccc(Cl)cc1)c1nc(C(F)(F)F)c(-c2ccccc2)s1	–	–	–	–
Cc1nc(/N=C(\N)Nc2ccccc2)[nH]c(=O)c1C	–	2.2	–	–
CCOc1ccc(O)c(/C=N/NC(=O)/C(=C\c2cccs2)NC(=O)c2ccccc2)c1	–	–	–	–
Cc1cc(NC2CC2)nc(-c2ccc(C(=O)N3CCN(C)CC3)cc2)n1	–	–	–	–
O=Cc1ccc(OCCOC(=O)Nc2ccccc2)cc1	–	–	–	–
CCCNc1nc(-c2c(C)nn(C)c2C)nc2c1ncn2-c1ccsc1	–	–	–	–
Cc1ccc(NC(=O)CSc2cn(CCNC(=O)c3cccs3)c3ccccc23)c(C)c1	–	–	–	–
CCOC(=O)C(C#N)C(=O)c1ccc(NC(=O)c2ccc([N+](=O)[O-])cc2)cc1 (centres undefined)	–	–	–	–
O=C(c1ccccc1)n1c2ccccc2c2ccccc21	–	–	–	36
CCN(CC)c1ccc(/C=N\Nc2cc(=O)n(C)c(=O)n2C)cc1	–	–	–	55.0
O=c1[nH]c(Nc2nc3ccccc3o2)nc2nccnc12	–	–	–	–
O=C1CC(N2CCCC2)C(=O)N1c1ccc(Cl)cc1 (centres undefined)	–	–	–	–
O=S(=O)(NCC1CCCO1)c1ccc(Br)cc1 (centres undefined)	–	–	–	–
COC(=O)c1cccc(-n2c(C)cc(/C=C(\C#N)C(=O)Nc3ccccc3)c2C)c1	–	–	–	39
O=C(O)c1cccc2c1NC(c1ccccc1)C1CC=CC21 (centres undefined)	–	–	–	–
COc1ccccc1NC(=O)N1CCCC1C(=O)NCc1ccccc1F (centres undefined)	–	–	–	–
CC1(c2ccccc2)CC(C)(C)N2C(=O)/C(=C3\SC(=O)NC3=O)c3cccc1c32 (centres undefined)	–	–	–	50
Cc1sc2ncnc(NCCc3ccc4c(c3)OCCO4)c2c1C	–	–	–	57
C(=N\n1cnnc1)/c1cccc(OCc2cccc3ccccc23)c1	–	–	–	50.4
O=C(NCc1nnc2n1CCN(C(=O)COc1ccccc1)CC2)c1ccncc1	–	–	–	–
Cc1csc(NC(=O)CN2CCC(c3ccncc3)CC2)n1	–	–	–	45
CC(C)N1CCN(c2ncn(-c3ccc(Nc4ncc5ccc(-c6cnn(C)c6)c(Cl)c5n4)cc3)n2)CC1	–	–	–	90
CC(c1ccc([N+](=O)[O-])cc1)c1nc(-c2ccncc2)no1 (centres undefined)	–	–	–	–
O=C(O)c1ccccc1/C=N/n1c(-c2ccccc2)n[nH]c1=S	–	–	–	–
CCOC(=O)c1c(NC(=O)c2nn(C)cc2[N+](=O)[O-])sc2c1CCCC2	–	–	–	–
SMILES	MITF inh	FBW7 activator	GPR151 ag	TEAD-YAP inh
Cc1ccc(C(=O)n2c(N)nc3ccccc32)cc1	–	–	–	90.7
COc1ccc(/C=C2\SC(=Nc3ccccc3)NC2=O)c2ccccc12	–	–	–	63
Cc1cc(=O)[nH]c(NC2CCN(C(=O)C(C)(C)c3ccc(Cl)cc3)CC2)n1	–	–	–	–
CC(C)n1cnc2c(NCc3nc4ccccc4[nH]3)nc(Nc3ncccn3)nc21	–	–	–	66
CCCNc1ccc2ncc(-c3cc4ccccc4s3)n2n1	–	–	–	–
CC(=O)c1cc(F)c(N2CCN(C(=O)c3ccc(Br)cc3)CC2)cc1C	–	–	–	–
CCCOC(=O)c1cccc(NC(=O)COc2ccc(C)cc2Br)c1	–	–	–	92
Cc1nc2ccccn2c1-c1csc(Nc2ccc(Cl)cc2)n1	–	–	–	44
COC(=O)c1ccc2c(=O)n(CCc3ccc(OC)c(OC)c3)c(SCC(=O)Nc3ccc(C)cc3)nc2c1	–	–	–	–
Cc1nc2ccccc2n1CC1CCN(S(=O)(=O)/C=C/c2ccccc2)CC1	–	–	–	33
CCOC(=O)c1sc2ncnc(N3CCN(c4cccc(Cl)c4)CC3)c2c1C	–	–	–	–
Cn1c(=O)n(C)c2cc(S(=O)(=O)NNc3ccccc3)ccc21	–	–	–	–
